Assay results reported in PubChem BioAssay (NCI).
“And” between values parts separate entries of the source, which are not always exact repeats. Equal values may be shown once. This is part of a sample that, as a whole, favours compounds with a hit. Of some 83,000 tested, about 20% had one in any assay.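 Interpretation: 100, growth as untreated; towards 0, rising growth inhibition; 0, no net growth; 0 to -100, cell death. Compounds scoring below 10 were considered active.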

Key:
Assay in all cases: NCI-60 one-dose screen, 48 h (100 = growth as untreated, 0 = no growth, -100 = all killed)
HCT-15 colon = conditions: 10 µM unless noted
HT29 colon = conditions: 10 µM unless noted
SNB-75 CNS = conditions: 10 µM unless noted
SNB-19 CNS = conditions: 10 µM unless noted
U251 CNS = conditions: 10 µM unless noted
PC-3 prostate = conditions: 10 µM unless noted
SK-MEL-5 melanoma = conditions: 10 µM unless noted
UACC-62 melanoma = conditions: 10 µM
LOX IMVI melanoma = conditions: 10 µM unless noted
SK-MEL-28 melanoma = conditions: 10 µM
SK-MEL-2 melanoma = conditions: 10 µM unless noted
EKVX NSCLC = conditions: 10 µM unless noted
SN12C renal = conditions: 10 µM unless noted
UO-31 renal = conditions: 10 µM unless noted
TK-10 renal = conditions: 10 µM
CAKI-1 renal = conditions: 10 µM unless noted
A498 renal = conditions: 10 µM unless noted
HL-60(TB) leukemia = conditions: 10 µM unless noted
MOLT-4 leukemia = conditions: 10 µM unless noted
SR leukemia = conditions: 10 µM unless noted

Measured: growth

Oc1cccc2cccnc12
inactive: HCT-15 colon 64.3% and 110% and 97.1% | HT29 colon 51.8% and 106% | SNB-75 CNS 101% and 106% and 89.6% | SNB-19 CNS 95.1% and 108% and 102% | U251 CNS 72.3% and 99.1% and 106% | PC-3 prostate 86.9% and 97.3% and 92.3% | SK-MEL-5 melanoma 97.2% and 99.9% and 110% | UACC-62 melanoma 97.2% and 94.1% | LOX IMVI melanoma 71.9% and 99.1% and 107% | SK-MEL-28 melanoma 97.2% and 107% and 106% | SK-MEL-2 melanoma 99% and 102% and 101% | EKVX NSCLC 93% and 110% and 103% | SN12C renal 89.6% and 103% and 99.6% | UO-31 renal 74.2% and 94.4% and 80.2% | TK-10 renal 113% and 98.5% and 104% | CAKI-1 renal 103% and 100% and 107% | A498 renal 137% and 99.4% and 83.7% | HL-60(TB) leukemia 98.8% and 114% and 78.2% | MOLT-4 leukemia 60.2% and 110% and 97.8% | SR leukemia 40.1% and 105% and 57.7%

O=C(O)c1ccccc1.[Ag]
inactive: HL-60(TB) leukemia 113%

COc1ccccc1/C=C(/C)[N+](=O)[O-]
inactive: HCT-15 colon 32.3% and 99.8% | HT29 colon 54.7% and 88.8% | SNB-75 CNS 68.3% and 85% | SNB-19 CNS 73.9% and 107% | U251 CNS 83% and 98.7% | PC-3 prostate 90.3% and 84.7% | SK-MEL-5 melanoma 80.3% and 102% | UACC-62 melanoma 58.1% and 103% | LOX IMVI melanoma 22.2% and 92.2% | SK-MEL-28 melanoma 83.3% and 116% | SK-MEL-2 melanoma 94.8% and 85.9% | EKVX NSCLC 90.8% and 98.4% | SN12C renal 32.9% and 99.3% | UO-31 renal 78.7% and 83.1% | TK-10 renal 75.2% and 95% | CAKI-1 renal 85.8% and 95.1% | A498 renal 99.1% and 118% | HL-60(TB) leukemia 30.7% and 92.7% | MOLT-4 leukemia 13.9% and 102% | SR leukemia 10% and 92.3%
